14 molecules from PubChem BioAssay (NCATS) can be followed below.

Structures are written as SMILES. “And” between values parts separate entries of the source, which are not always exact repeats. Equal values may be shown once. A number with no mark means an inactive call. Records with an inconclusive call do not appear. The source made the active and inactive calls. Unless noted, calls come from the whole dose curve; as a rule, active = well fitted curve in the direction sought with a large enough effect; inconclusive = small, poorly fitted or top-dose-only effect, or another doubt; inactive = no such curve, though single readings can be large; an effect the other way counts as inactive or inconclusive.

The nature of assay [1]: qHTS assay for small molecule agonists of the antioxidant response element (ARE) signaling pathway measured by Nrf2-dependant transcriptional activity (AID 720636; active = well fitted curve in the direction sought with a large enough effect in the repeat runs; an effect the other way counts as inactive or inconclusive;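 note: HepG2 cells with an ARE-driven luciferase reporter; % of control where 0% means no effect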). A digest of the protocol: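 First, ARE-luc HepG2 cells attached for 6 hr at 37 C in 1% dialyzed FBS medium. Next, compound or DMSO was added and incubated 16 hr. Finally, ONE-Glo reagent was added and luminescence measured after 30 min.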
On the technique in general: qHTS replaces the single test concentration by a dilution series.

The nature of assay [2]: qHTS assay for small molecule antagonists of the retinoid-related orphan receptor gamma (ROR-gamma) signaling pathway - cell viability counter screen (AID 720652; active = well fitted curve in the direction sought with a large enough effect in the repeat runs; an effect the other way counts as inactive or inconclusive;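 note: CHO reporter cells with doxycycline-induced ROR-gamma expression; series mostly up to about 92 µM; compound exposure lasted 16 hr before ATP read; % is set by controls: 0 for no effect and ±100 for the full control effect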). In a few lines:
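Cytotoxicity counter screen: intracellular ATP (CellTiter-Glo luminescence) measured in the doxycycline-induced CHO RORE-luciferase reporter line after 16 hr compound exposure at 37 C, 5% CO2.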

The nature of assay [3]: qHTS assay for small molecule agonists of the antioxidant response element (ARE) signaling pathway measured by Nrf2-dependant transcriptional activity - cell viability counter screen (AID 720653; active = well fitted curve in the direction sought with a large enough effect in the repeat runs; an effect the other way counts as inactive or inconclusive; note: % is set by controls: 0 for no effect and ±100 for the full control effect). The conditions noted are these: ARE-bla HepG2 viability, CellTiter-Glo ATP luminescence, 16 h; max response: hits give low values. A digest of the protocol:
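ARE-bla HepG2 cells (2,000/well) rested 5 hrs at 37C/5% CO2, then exposed to compounds in DMSO for 16 hrs. Viability was read in the same wells as intracellular ATP by luminescence, 30 min at room temperature after reagent addition.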

The nature of assay [4]: qHTS Assay for Identifying Gametocytocidal Compounds (AID 743244).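 For max response: % is set by controls: 0 for no effect and ±100 for the full control effect; actives lower the fluorescent signal which means gametocytes are killed.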 Note: potency is the fitted concentration of half-maximal effect. The conditions noted are these: P. falciparum 3D7 stage III-V gametocytes, alamarBlue, 72 h; max response: hits give low values. A digest of the protocol: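 Compounds are pinned into medium, gametocytes (stage III–V, 3D7, 20,000 cells/well) added, and plates held 72 h at 37 °C in 5% CO2. AlamarBlue follows for 24 h before fluorescence reading.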

Assay [5] is described as follows: qHTS assay for cell viability of HEK293 cells (AID 743288). Note: % is set by controls: 0 for no effect and ±100 for the full control effect; nearly all actives have a fitted effect of over 50% in size. As to conditions: ATP luminescence (CellTiter-Glo), 18 h, hits give low values. In a few lines:
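HEK293, 18 h, 37 C, ATP luminescence. Cells at 2,000/well were allowed at least 5 h to settle before dosing; CellTiter-Glo developed 30 min at RT.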

The nature of assay [6]: qHTS assay for cell viability of the p53RE-bla HCT-116 cell line (AID 743292). Note: % is set by controls: 0 for no effect and ±100 for the full control effect; nearly all actives have a fitted effect of over 55% in size. A digest of the protocol:
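Quantitative high-throughput format: compounds in DMSO were pinned onto p53RE-bla HCT-116 cells (4,000/well) and incubated 16 h at 37 C. Total intracellular ATP, read by CellTiter-Glo luminescence, reflects viable cell number.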

A short description of assay [7]: qHTS assay for measurement of the activity of small molecule inhibitors on Zika virus induced Caspase-3 activity in human iPSC derived neural progenitor cells (hNPCs) (AID 1224857). Note: % of control where 0% means no effect; nearly all actives have a fitted effect of over 65% in size. A digest of the protocol: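 Pretreat hNPCs with compound 1 h; infect ZIKV 2 FFU/cell; 6 h 37 C, 5% CO2; Caspase-Glo 3/7, 30 min RT; luminescence; normalize to no-virus and virus-only wells.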

A short description of assay [8]: qHTS assay for measurement of the activity of small molecule inhibitors on Zika virus induced Caspase-3 activity in human astrocytoma cells (AID 1224859).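 Note: plate controls were ZIKV-infected untreated cells for no effect and uninfected cells for full effect.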 A digest of the protocol:
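Human SNB-19 astrocytoma cells in RPMI 1640 with 10% FBS receive compound one hour ahead of Zika virus at 2 FFU/cell. After 6 h infection, caspase-3/7 activity is detected by Caspase-Glo luminescence.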

A short description of assay [9]: P-glycoprotein substrates identified in KB-8-5-11 adenocarcinoma cell line, qHTS therapeutic library screen (AID 1346987). Note: nearly all actives have a fitted effect of over 65% in size. Note: potency is the fitted concentration of half-maximal effect. In a few lines:
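Compounds are pinned in dose-response onto KB-8-5-11 cells (500 cells/well, colchicine-free medium) and left 72 h at 37 degree C. CellTiter-Glo luminescence then yields AC50 values.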

In assay [10] the target is T1, Hexokinase-4 (Homo sapiens) + Glucokinase regulatory protein (Homo sapiens) (UniProt P35557+Q14397). The assay can be described thus: qHTS assay for inhibitors of recombinant human GCK-GKRP interaction: Diaphorase-coupled assay (AID 743205). A digest of the protocol: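 Signal derives from resorufin generated by diaphorase, linked to GCK turnover of glucose (5 mM) and ATP (0.4 mM). Enzyme complex was added after a 20-minute compound preincubation and monitored for 30 minutes.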
T1 sequence (P35557 whole entry, looked up): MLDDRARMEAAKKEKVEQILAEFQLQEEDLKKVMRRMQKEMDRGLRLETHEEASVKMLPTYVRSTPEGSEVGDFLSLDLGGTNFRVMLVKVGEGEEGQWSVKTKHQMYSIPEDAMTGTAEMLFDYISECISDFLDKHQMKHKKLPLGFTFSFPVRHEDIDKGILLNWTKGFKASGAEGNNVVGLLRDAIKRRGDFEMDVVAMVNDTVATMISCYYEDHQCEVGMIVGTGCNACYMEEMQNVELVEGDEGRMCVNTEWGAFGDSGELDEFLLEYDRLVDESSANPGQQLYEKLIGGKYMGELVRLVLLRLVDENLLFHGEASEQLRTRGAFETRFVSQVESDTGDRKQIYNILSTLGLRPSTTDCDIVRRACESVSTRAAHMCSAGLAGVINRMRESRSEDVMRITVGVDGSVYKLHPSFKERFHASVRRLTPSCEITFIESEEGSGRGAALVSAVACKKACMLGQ
T1 sequence (Q14397 whole entry, looked up): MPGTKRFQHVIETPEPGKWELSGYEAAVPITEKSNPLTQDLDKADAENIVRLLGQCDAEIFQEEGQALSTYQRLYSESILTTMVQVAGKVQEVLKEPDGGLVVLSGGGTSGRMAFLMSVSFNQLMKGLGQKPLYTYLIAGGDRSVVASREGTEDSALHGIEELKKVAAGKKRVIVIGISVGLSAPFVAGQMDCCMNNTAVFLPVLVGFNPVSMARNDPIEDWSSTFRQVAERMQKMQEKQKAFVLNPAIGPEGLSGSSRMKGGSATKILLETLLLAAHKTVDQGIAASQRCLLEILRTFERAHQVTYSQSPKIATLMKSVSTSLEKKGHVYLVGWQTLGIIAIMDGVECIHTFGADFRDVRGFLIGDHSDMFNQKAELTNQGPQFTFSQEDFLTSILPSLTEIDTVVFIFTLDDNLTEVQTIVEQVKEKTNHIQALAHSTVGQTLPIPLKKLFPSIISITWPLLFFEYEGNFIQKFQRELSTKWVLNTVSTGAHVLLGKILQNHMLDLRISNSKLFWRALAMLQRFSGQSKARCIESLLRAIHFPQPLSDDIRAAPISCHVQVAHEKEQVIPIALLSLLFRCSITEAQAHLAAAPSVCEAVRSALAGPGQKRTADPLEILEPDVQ

Assay [11] deals with T1, Hexokinase-4 (Homo sapiens) + Glucokinase regulatory protein (Homo sapiens). The assay can be described thus: qHTS assay for inhibitors of recombinant human GCK-GKRP interaction: ADP-Glo assay (AID 743206).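 Note: plate controls were DMSO plus enzyme for no effect and no enzyme for full effect.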 A digest of the protocol: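 Pin-transferred compounds meet a 15 nM GST-GCK/15 nM FLAG-GKRP/2 uM S6P mix (dispense concentrations). ATP is then added to 0.4 mM final with 5 mM glucose, and the reaction runs 60 min at room temperature. ADP is quantified luminescently.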

The target is the same in assay [12]. In words: qHTS assay for inhibitors of recombinant human GCK-GKRP interaction: HTRF assay (AID 743207).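 Note: 0% = DMSO with GCK present and -100% = DMSO wells lacking GCK.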 In a few lines:
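Titration screening format: recombinant GST-GCK and FLAG-GKRP at 5 nM, S6P at 2 uM, labelled anti-tag antibodies, 60 min at RT, dual-wavelength HTRF readout.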

In assay [13] the target is Atrial natriuretic peptide receptor 1 (Homo sapiens) (UniProt P16066). In words: Natriuretic polypeptide receptor (hNpr1) antagonism - Pilot screen (AID 1347049; calls by dose curve;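 note: HEK293 cells with hNpr1 and GloSensor cGMP luciferase stimulated by 0.1 nM hNppA; agonist-evoked cGMP luminescence read 20 min after hNppA addition; potency is the fitted concentration of half-maximal effect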). A digest of the protocol: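 Cells expressing receptor plus cGMP biosensor are seeded and incubated overnight at 37C, then loaded with GloSensor reagent (2% final) at room temperature for 2 h. Library compounds go on for 30 min. A pre-read precedes agonist (hNppA, 0.1 nM final) and a 20-min readout.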
Atrial natriuretic peptide receptor 1 (Homo sapiens), sequence (P16066 whole entry, looked up): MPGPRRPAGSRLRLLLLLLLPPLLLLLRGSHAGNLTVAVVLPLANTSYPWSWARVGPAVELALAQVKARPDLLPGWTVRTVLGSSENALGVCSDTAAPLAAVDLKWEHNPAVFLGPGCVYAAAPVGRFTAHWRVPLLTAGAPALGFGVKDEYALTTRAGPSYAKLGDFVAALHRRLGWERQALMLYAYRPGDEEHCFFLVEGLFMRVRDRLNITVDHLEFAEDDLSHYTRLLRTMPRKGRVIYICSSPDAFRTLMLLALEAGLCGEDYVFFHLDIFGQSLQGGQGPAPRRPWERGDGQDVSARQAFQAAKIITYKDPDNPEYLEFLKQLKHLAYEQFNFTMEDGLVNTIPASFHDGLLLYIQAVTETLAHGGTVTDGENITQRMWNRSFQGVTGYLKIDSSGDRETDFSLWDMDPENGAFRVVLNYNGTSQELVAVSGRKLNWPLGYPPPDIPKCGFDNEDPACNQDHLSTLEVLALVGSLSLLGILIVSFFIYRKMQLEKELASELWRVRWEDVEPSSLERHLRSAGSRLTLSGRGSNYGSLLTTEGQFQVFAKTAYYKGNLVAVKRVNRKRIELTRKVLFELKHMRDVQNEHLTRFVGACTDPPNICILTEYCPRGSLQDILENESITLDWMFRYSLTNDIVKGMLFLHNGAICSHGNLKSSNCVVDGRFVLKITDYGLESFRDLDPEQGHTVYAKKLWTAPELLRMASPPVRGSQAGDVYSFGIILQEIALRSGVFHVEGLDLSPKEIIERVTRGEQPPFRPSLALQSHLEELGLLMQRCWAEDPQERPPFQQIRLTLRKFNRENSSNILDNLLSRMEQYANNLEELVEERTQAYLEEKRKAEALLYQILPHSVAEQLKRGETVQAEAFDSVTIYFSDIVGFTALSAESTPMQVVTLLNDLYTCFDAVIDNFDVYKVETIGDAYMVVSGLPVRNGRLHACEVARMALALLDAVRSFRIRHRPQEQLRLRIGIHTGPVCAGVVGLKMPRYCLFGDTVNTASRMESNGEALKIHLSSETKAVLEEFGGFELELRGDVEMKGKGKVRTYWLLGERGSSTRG

Consider `CC(C)(c1ccc(O)cc1)c1ccc(O)cc1`, for which the outcome in [1], in assay [2] and in assay [8] was inactive. For the same molecule, the max response in assay [3] was -12.4% and -0.346% and -0.0074%; in assay [4], -6.17%; in [5], 0.899% and -7.06% and -9.11%. Also, the Potency result in assay [6] and in [7] was “inactive” each time.
As to `NCC(=O)O`, the max response in [4] was -6.74%. For the same molecule, the Potency entry in assay [7] and in assay [9] was “inactive” in each case. Further, the molecule was classed as inactive in assay [8].
Consider `CC(C)C[C@H](NC(=O)CNC(=O)[C@H](Cc1ccc(O)cc1)NC(=O)[C@H](CO)NC(=O)[C@H](Cc1c[nH]c2ccccc12)NC(=O)[C@H](Cc1cnc[nH]1)NC(=O)[C@@H]1CCC(=O)N1)C(=O)N[C@@H](CCCN=C(N)N)C(=O)N1CCC[C@H]1C(=O)NCC(N)=O` (stereo in doubt), for which, in assay [4], the max response was -1.4%. Besides, the Potency entry in [7] and in assay [9] was “inactive” each time. Besides, the outcome in assay [8] was inactive.
Turning to `CCOC(=O)OCC/C(SC(=O)OCC)=C(\C)N(C=O)Cc1cnc(C)nc1N`, in assay [4], the max response was 11.2%. Besides, the Potency result in assay [7] and in assay [9] was “inactive” throughout. Also, in [8], the result was inactive.
As to `Cc1cc2nc3ccc(=[N+](C)C)cc-3sc2cc1N`, the Potency in assay [4] was 6.31 µM (active); in assay [9] it was 6.51 µM (active). Moreover, the Potency entry in assay [7] is “inactive”. Moreover, the result in assay [8] was inactive.
Consider `CO[C@@H]1[C@@H](OC)[C@H](C)[C@@](O)(CC(=O)O)O[C@H]1[C@H](C)[C@H]1O[C@@]2(CC[C@@](C)([C@H]3CC[C@@](C)([C@@H]4O[C@@H]([C@H]5O[C@](C)(O)[C@H](C)C[C@@H]5C)C[C@@H]4OC4C[C@H](OC)[C@@H](OC)[C@H](C)O4)O3)O2)C[C@H](O)[C@H]1C` (stereo partly drawn), for which the Potency in assay [4] is 0.0935 µM (active); in assay [9], 8.2 µM (active). For the same molecule, the Potency entry in assay [7] is “inactive”. Besides, in [8], the result was inactive.
In the case of `CC(C)C(C)(C)C(C)(C)C(C)(C)S`, the molecule was classed as inactive in assay [1], in assay [2] and in assay [8]. The max response in assay [3] was -4.36% and 4.23%; in assay [4], 40.1%; in assay [5], 6.58% and -3.43%. The Potency result in [6] and in assay [7] was “inactive” in each case.
Consider `CCC(C(=O)NC(=O)NC(C)=O)c1ccccc1` (stereo not drawn), for which the max response in assay [4] was -11.8%. Moreover, the Potency entry in [7] and in assay [9] was “inactive” throughout. The call in assay [8] was inactive.
As to `C1N2CN3CN1CN(C2)C3`, in assay [4], the max response is 2.07%. Also, the Potency entry in [7] and in [9] was “inactive” in each case. In assay [8], the call was inactive.
In the case of `COC(=O)c1c(Cl)c(Cl)c(C(=O)OC)c(Cl)c1Cl`, the call in [1] and in [8] was inactive. Further, the results for the max response in [3] and in assay [5] were -11.1% and -7.06%, respectively. Also, the Potency result in assay [6] and in [7] was “inactive” in each case.
`O=C(NN1CCCC1)NS(=O)(=O)c1ccc(Cl)cc1`: in [4], the max response was 0.581%. The Potency result in assay [7] and in [9] was “inactive” each time. Moreover, the outcome in [8] was inactive.
`O=C(O)/C=C(\CC(=O)O)C(=O)O`: in [4], the max response is 8.32%. The Potency result in [7] and in assay [9] was “inactive” in each case. In addition, the result in assay [8] was inactive.
In the case of `Cc1cc(OCCOCC[N+](C)(C)Cc2ccccc2)ccc1C(C)(C)CC(C)(C)C`, the Potency in assay [4] is 7.08 µM (active). Besides, the Potency entry in assay [7] and in assay [9] was “inactive” each time. The molecule was classed as inactive in assay [8].
Regarding `CC(C)N(CCC(=O)c1ccc2ccccc2c1)Cc1ccccc1`, the result in [10], in assay [11], in assay [12] and in assay [8] was inactive. Moreover, the Potency result in assay [7] was “inactive”. The Potency in [13] is 13.5 µM (active).
